# Results as given in PubChem BioAssay (NCATS).
# Records with an inconclusive call do not appear. Values without a mark were called inactive. Activity calls are given as the source filed them. The call rests on the fitted dose curve; in most records, active means well fitted inhibition curve with a large enough effect; inconclusive means small, poorly fitted or top-dose-only effect; inactive means no such curve, though single readings can be large or run the other way.
# Experiment: BET inhibitor-based combinations targeting novel dependencies in MECOM-rearranged (r) AML: MV-4-11 cell line (AID 2202233); further: nearly all actives have a fitted effect of over 45% in size
# Conditions: MV-4-11 AML viability, CellTiter-Glo luminescence, 48 h; series mostly up to 46 µM; viability, % of control: at the top concentration
# Outline: (§1)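 Cells were plated at 500 per well and exposed to each drug across an 11-point dose range for 48 hr at standard incubator conditions. Viability was read by CellTiter-Glo luminescence, and activity was expressed as AUC and per-cell-line Z-transformed AUC.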
# Potency means the concentration at half of the fitted maximal effect.
row,SMILES,Potency
1,Oc1cccc(-c2nc(N3CCOCC3)c3oc4ncccc4c3n2)c1,52.5 nM (active)
2,CCCCCCOC(=O)NC(=N)c1ccc(NCc2nc3cc(C(=O)N(CCC(=O)OCC)c4ccccn4)ccc3n2C)cc1,8330 nM (active)
3,COc1ccc(-c2ccc3c(N4CCOCC4)nc(N4C[C@@H](C)O[C@@H](C)C4)nc3n2)cc1CO,1050 nM (active)
4,O=C(Nc1nnc(-c2ccco2)o1)c1cc(-c2ccccc2)nc2ccccc12,20900 nM (active)
5,COc1cccc([C@@H](C)NCCCc2ccccc2Cl)c1,20900 nM (active)

# Experiment: BET inhibitor-based combinations targeting novel dependencies in MECOM-rearranged (r) AML: HNT-34 cell line (AID 2202234); further: nearly all actives have a fitted effect of over 35% in size;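 on viability (% of control): plate controls were vehicle wells for no effect and cell-free wells for full effect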
# Conditions: HNT-34 AML viability, CellTiter-Glo luminescence, 48 h; series mostly up to 46 µM; viability (% of control): at the top concentration
# Outline: as §1
SMILES,viability (% of control) [%],Potency
CCC(C)(C)c1ccc(CC(C)CN2C[C@@H](C)O[C@@H](C)C2)cc1 (some centres not stated),82.3,
Cc1[nH]nc2ccc(-c3cncc(OC[C@@H](N)Cc4ccccc4)c3)cc12,,662 nM (active)
O=C(NC(Cc1cc(=O)[nH]c2ccccc12)C(=O)O)c1ccc(Cl)cc1 (configuration not stated),98.1,
CCOc1cc(N)c(Cl)cc1C(=O)NCC1CN(Cc2ccc(F)cc2)CCO1 (configuration not stated),91.8,
O=C(Nc1c(Cl)cncc1Cl)c1ccc(OC(F)F)c(OCC2CC2)c1,101,
COC(=O)Nc1ccc(-c2nc(N3CCOCC3)c3cnn(C4CCN(C(=O)OC)CC4)c3n2)cc1,,742 nM (active)
CC(=O)OC[C@@H]1O[C@@H](n2ccc(=O)[nH]c2=O)[C@H](OC(C)=O)[C@H]1OC(C)=O,98.1,
CO[C@@H](C(=O)N1Cc2[nH]nc(NC(=O)c3ccc(N4CCN(C)CC4)cc3)c2C1)c1ccccc1,,105 nM (active)
COC(=O)C[C@](O)(CCCC(C)(C)O)C(=O)O[C@@H]1C(OC)=C[C@]23CCCN2CCc2cc4c(cc2[C@H]13)OCO4,,41.7 nM (active)
CC[C@H](NC(C)C)[C@H](O)c1ccc(O)c2[nH]c(=O)ccc12,113,
COc1ccccc1C(=O)Nc1cc2c(cc1N1CCCCC1)n(C)c(=O)n2C,81.8,
COc1ccc(-c2ccc3c(N4CCOCC4)nc(N4C[C@@H](C)O[C@@H](C)C4)nc3n2)cc1CO,,934 nM (active)
COc1ccc(C[C@@H](C)[C@@H](C)Cc2ccc(OC)c(OC)c2)cc1OC,67.1,
CCOC(=O)c1c(C)n(C)c2ccc(O)cc12,97,
O=C(Nc1nnc(-c2ccco2)o1)c1cc(-c2ccccc2)nc2ccccc12,,10500 nM (active)
CCCCCCCN(CC)CCCC(O)c1ccc(NS(C)(=O)=O)cc1 (configuration not stated),58,
CC(=O)Oc1cc2c(s1)CCN(C(C(=O)C1CC1)c1ccccc1F)C2 (configuration not stated),81.5,

# Experiment: BET inhibitor-based combinations targeting novel dependencies in MECOM-rearranged (r) AML: UCSD-AML1 cell line (AID 2202235); further: nearly all actives have a fitted effect of over 40% in size;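 on viability (% of control): plate controls were DMSO vehicle wells for no effect and blank wells for full effect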
# Conditions: UCSD-AML1 AML cells viability, CellTiter-Glo, 48 h; series mostly up to 46 µM; viability (% of control): at the top concentration
# Outline: as §1
SMILES,viability (% of control) [%],Potency
CCC(C)(C)c1ccc(CC(C)CN2C[C@@H](C)O[C@@H](C)C2)cc1 (some centres not stated),90.1,
Cc1[nH]nc2ccc(-c3cncc(OC[C@@H](N)Cc4ccccc4)c3)cc12,,468 nM (active)
O=C(NC(Cc1cc(=O)[nH]c2ccccc12)C(=O)O)c1ccc(Cl)cc1 (configuration not stated),104,
CCOc1cc(N)c(Cl)cc1C(=O)NCC1CN(Cc2ccc(F)cc2)CCO1 (configuration not stated),108,
O=C(Nc1c(Cl)cncc1Cl)c1ccc(OC(F)F)c(OCC2CC2)c1,117,
CCCC1OC2C[C@@H]3[C@H]4CCC5=CC(=O)C=C[C@]5(C)[C@H]4C(O)C[C@]3(C)[C@]2(C(=O)CO)O1 (some centres not stated),111,
COc1ccc(-c2coc3cc(O)cc(O)c3c2=O)cc1,88.7,
CC(=O)OC[C@@H]1O[C@@H](n2ccc(=O)[nH]c2=O)[C@H](OC(C)=O)[C@H]1OC(C)=O,103,
NC(=O)c1ccc(I)c([N+](=O)[O-])c1,109,
COc1ccc(C(=O)CC(=O)c2ccc(C(C)(C)C)cc2)cc1,103,
Cc1ccc(NC(=O)c2cccc(N(C)C)c2)cc1NC(=O)c1ccc(O)cc1,90.7,
CO[C@@H](C(=O)N1Cc2[nH]nc(NC(=O)c3ccc(N4CCN(C)CC4)cc3)c2C1)c1ccccc1,,148 nM (active)
COC(=O)C[C@](O)(CCCC(C)(C)O)C(=O)O[C@@H]1C(OC)=C[C@]23CCCN2CCc2cc4c(cc2[C@H]13)OCO4,,14.8 nM (active)
CC[C@H](NC(C)C)[C@H](O)c1ccc(O)c2[nH]c(=O)ccc12,107,
COc1ccccc1C(=O)Nc1cc2c(cc1N1CCCCC1)n(C)c(=O)n2C,95.5,
CN1CCN(c2ncc(-c3cc(Cl)cc(Cl)c3Cl)c(N)n2)CC1,107,
COc1ccc(C[C@@H](C)[C@@H](C)Cc2ccc(OC)c(OC)c2)cc1OC,96.8,
CCOC(=O)c1c(C)n(C)c2ccc(O)cc12,99.8,
N=C(N)c1ccc2cc(OC(=O)c3ccc(N=C(N)N)cc3)ccc2c1,,23500 nM (active)
O=C(Nc1nnc(-c2ccco2)o1)c1cc(-c2ccccc2)nc2ccccc12,,8330 nM (active)
Nc1nccc(-c2ccc3noc(-c4ccc(Cl)cc4)c3c2)n1,,20900 nM (active)
Cn1c(=O)c(F)c(Nc2ccc(I)cc2F)c2c(=O)n(C[C@@H](O)CO)cnc21,,1320 nM (active)
CCCCCCCN(CC)CCCC(O)c1ccc(NS(C)(=O)=O)cc1 (configuration not stated),79.6,
CC(=O)Oc1cc2c(s1)CCN(C(C(=O)C1CC1)c1ccccc1F)C2 (configuration not stated),104,
COC(c1ccccc1)(c1ccccc1)[C@H](Oc1nc(C)cc(C)n1)C(=O)O,7.14,
